# Assay results as given in PubChem BioAssay AID624405 (Broad Institute, 2012).
# Screen size: about 1,900 compounds; about 250 (13%) were called active. Another 4% or so got no clear call; they are omitted.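 The calls were made as follows: active = fitted curve reaches 40% rescue activity at or below the top valid dose, in every test run; inconclusive = test runs disagree, some active and some inactive; inactive = every run misses the threshold or moves the wrong way.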 A selection follows. Entries with a potency or affinity are not part of this list.
# Assay: suppressors of statin myotoxicity in myotubes, dose response, cell-based, C2C12 myotubes, ATP luminescence, cherry pick (AID 624405);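 also: myotubes are challenged with simvastatin at 10 µM to lower ATP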
# Settings: C2C12 myotubes + simvastatin, 48 h, scaled: DMSO wells 0, geranylgeraniol wells 100; series mostly up to 19.5 µM
row,Structure (SMILES),outcome
1,Cc1cccc(NC(=O)c2ccc(OC3CSC3)cc2)c1,inactive
2,COc1cc(NC(=O)c2ccccc2)c(OC)cc1Cl,inactive
3,COc1ccc(C2NC(C(=O)O)Cc3c2[nH]c2ccccc32)cc1OC (configuration not stated),inactive
4,O=C1C[C@@H]2c3c(cccc3CN1Cc1ccc(Cl)cc1)C[C@@H](O)[C@H]2O,inactive
5,O=C1C[C@@H]2c3c(cccc3CN1Cc1ccc(Br)cc1)C[C@@H](O)[C@H]2O,inactive
6,COc1ccc(CN2[C@H](CO)[C@H]3c4ccccc4N(C(=O)c4ccccc4)C[C@H]32)cc1,inactive
7,O=C(CSc1nc2ccccc2[nH]1)Nc1ccc2c(c1)OCCO2,inactive
8,CCOc1ccc(NC(=O)CN(Cc2ccccc2)S(C)(=O)=O)cc1,inactive
9,Cc1cccc(Nc2nc(CC(=O)O)cs2)c1,inactive
10,CCOC(=O)Cc1nnc(NC(=O)COc2ccc(OC)cc2)s1,inactive
11,C[C@@H]1CN([C@H](C)CO)C(=O)c2cc(C3=CCCCC3)cnc2O[C@@H]1CN(C)C(=O)c1ccccn1,inactive
12,C[C@H]1CN([C@@H](C)CO)C(=O)c2cc(NC(=O)Cc3cn(C)c4ccccc34)ccc2O[C@@H]1CN(C)S(=O)(=O)c1cccs1,inactive
13,Cc1cc(C)nc(N2CCCC(C(=O)NCc3cccs3)C2)n1 (configuration not stated),inactive
14,S=C(NCc1ccc(Cl)cc1)Nc1ccccc1,inactive
15,COc1ccc(S(=O)(=O)Nc2ccc3c(c2)CC(=O)N([C@H](C)CO)C[C@H](C)[C@@H](CN(C)Cc2ccc(C(F)(F)F)cc2)O3)cc1,inactive
16,Cn1c(-c2sc3cc(C(F)(F)F)cnc3c2-c2cccnc2)n[nH]c1=S,inactive
17,CC1(C)CC(C(=O)Nc2nccs2)CCO1 (configuration not stated),inactive
18,C[C@@H]1CN([C@@H](C)CO)C(=O)c2cc(NS(=O)(=O)c3cccs3)ccc2O[C@H]1CN(C)S(=O)(=O)c1ccc(Cl)cc1,inactive
19,COc1ccc(OC)c(S(=O)(=O)Nc2ccccc2C)c1,inactive

row,Structure (SMILES),outcome
1,CCCOn1nnnc1-c1ccccc1,inactive
2,C[C@@H]1CCCCO[C@H](CN(C)C(=O)Nc2cccc3ccccc23)[C@H](C)CN([C@@H](C)CO)C(=O)c2cc(NS(=O)(=O)c3ccc(Cl)cc3)ccc2O1,inactive
3,CC1CCN(c2ncnc3c2cnn3Cc2ccc(Cl)cc2)CC1,inactive
4,C[C@H]1CN([C@@H](C)CO)C(=O)c2cc(C3=CCCCC3)cnc2O[C@@H]1CN(C)Cc1ccccc1F,inactive
5,COc1ccccc1OCCNC1CCCC1,inactive
6,C[C@@H]1CN([C@H](C)CO)C(=O)Cc2cc(NS(=O)(=O)c3cn(C)cn3)ccc2O[C@@H]1CN(C)Cc1ccc(-c2ccccc2)cc1,inactive
7,O=C(Cn1cnc2c(cnn2-c2ccccc2)c1=O)c1ccc(Cl)cc1,inactive
8,CCOC(=O)c1nn(-c2cccc(Cl)c2)c(C)c1C(C)=O,inactive
9,COc1ccc(NC(=O)Nc2cccc3c2O[C@@H](CN(C)C(=O)Nc2cccc4ccccc24)[C@@H](C)CN([C@H](C)CO)C3=O)cc1,inactive
10,C[C@@H]1CN([C@@H](C)CO)C(=O)c2cc(N(C)C)ccc2O[C@H]1CN(C)Cc1ccc(-c2ccccc2)cc1,inactive
11,Oc1ccccc1/C=N/c1c(-c2ccco2)nc2ccccn12,inactive
12,CC(c1nc2ccccc2c(=O)[nH]1)N1CCN(C)CC1 (configuration not stated),inactive
13,C[C@H]1CN([C@@H](C)CO)C(=O)c2cc(NS(=O)(=O)c3cccs3)ccc2O[C@H]1CN(C)Cc1ccc(Cl)c(Cl)c1,inactive
14,O=C(NCc1ccco1)C1CCCN(S(=O)(=O)c2ccccc2)C1 (configuration not stated),inactive
15,O=C(Nc1ccc(S(=O)(=O)N2CCCCC2)cc1)c1ccco1,inactive
16,C[C@H](CO)N1C[C@H](C)[C@H](CN(C)Cc2ccc(C(=O)Nc3ccccc3N)cc2)Oc2ccc(NC(=O)Cn3cnnn3)cc2C1=O,inactive
17,C[C@@H]1CN([C@H](C)CO)C(=O)c2cc(NC(=O)Cc3cn(C)c4ccccc34)ccc2O[C@H]1CN(C)Cc1ccc(-c2ccccc2)cc1,inactive
18,C[C@H]1CN([C@@H](C)CO)C(=O)c2cc(NC(=O)Cc3cn(C)c4ccccc34)ccc2O[C@@H]1CN(C)Cc1ccc(C(F)(F)F)cc1,inactive
19,CC(=O)N(C)c1ccc(OCC(O)COc2ccc(N(C)C(C)=O)cc2)cc1,inactive

row,Structure (SMILES),outcome
1,Cc1cccc(NC(=O)C2CCCN(S(=O)(=O)c3cccc4nsnc34)C2)n1 (configuration not stated),inactive
2,CN(C(=O)c1ccc(NC(=O)Cc2ccc(NC(=O)C3CCN(C(=O)CCc4ccccc4)CC3)cc2)cc1)C1CC1,inactive
3,CCCc1cc(Nc2c(C)n(C)n(-c3ccccc3)c2=O)n2c(nc3ccccc32)c1C#N,inactive
4,Cc1ccc(S(=O)(=O)Nc2cccc3c2O[C@@H](CN(C)Cc2ccc(C(F)(F)F)cc2)[C@H](C)CN([C@H](C)CO)C3=O)cc1,inactive
5,C[C@@H]1CCCCO[C@@H](CN(C)S(=O)(=O)c2ccc(Cl)cc2)[C@H](C)CN([C@H](C)CO)C(=O)c2cc(NS(C)(=O)=O)ccc2O1,inactive
6,O=C(Nc1ccc(NC(=O)c2ccco2)nc1)c1ccccn1,inactive
7,COc1ccc(NC(=O)Nc2ccc3c(c2)C(=O)N([C@@H](C)CO)C[C@@H](C)[C@H](CN(C)Cc2ccc(C(F)(F)F)cc2)OCCCC[C@H](C)O3)cc1,inactive
8,O=C(NCC12CC3CC(CC(C3)C1)C2)c1nn2c(c1Cl)NC(c1ccco1)CC2C(F)(F)F (configuration not stated),inactive
9,COc1ccc(NC(=O)Nc2ccc3c(c2)C(=O)N([C@H](C)CO)C[C@H](C)[C@@H](CN(C)Cc2ccc(C(F)(F)F)cc2)OCCCC[C@@H](C)O3)cc1,inactive
10,COc1ccc(NC(=O)N(C)C[C@H]2Oc3c(NC(=O)Nc4cccc5ccccc45)cccc3C(=O)N([C@H](C)CO)C[C@H]2C)cc1,inactive
11,Cc1noc(C)c1S(=O)(=O)N(C)C[C@H]1Oc2ccc(NC(=O)Nc3cccc4ccccc34)cc2CC(=O)N([C@H](C)CO)C[C@@H]1C,inactive
12,COc1ccccc1N1CCN(Cc2nc3ccsc3c(=O)[nH]2)CC1,inactive
13,CN1CCN(C2=Cc3ccccc3Sc3cc(F)ccc32)CC1,inactive
14,Cc1noc(C)c1S(=O)(=O)Nc1ccc2c(c1)CC(=O)N([C@H](C)CO)C[C@@H](C)[C@H](CN(C)Cc1ccc(Cl)c(Cl)c1)O2,inactive
15,Cc1noc(C)c1S(=O)(=O)Nc1ccc2c(c1)CC(=O)N([C@H](C)CO)C[C@@H](C)[C@@H](CN(C)Cc1ccc(Cl)c(Cl)c1)O2,inactive
16,Cc1noc(C)c1S(=O)(=O)Nc1ccc2c(c1)CC(=O)N([C@@H](C)CO)C[C@H](C)[C@@H](CN(C)Cc1ccc(Cl)c(Cl)c1)O2,inactive
17,Cc1noc(C)c1S(=O)(=O)Nc1ccc2c(c1)CC(=O)N([C@@H](C)CO)C[C@@H](C)[C@H](CN(C)Cc1ccc(-c3ccccc3)cc1)O2,inactive
18,Cc1noc(C)c1S(=O)(=O)Nc1ccc2c(c1)CC(=O)N([C@H](C)CO)C[C@@H](C)[C@@H](CN(C)Cc1ccc(C(F)(F)F)cc1)O2,inactive
19,Cc1noc(C)c1S(=O)(=O)Nc1ccc2c(c1)CC(=O)N([C@H](C)CO)C[C@H](C)[C@@H](CN(C)Cc1ccc(Cl)c(Cl)c1)O2,inactive
